According to publication PMC4336329 (PLoS ONE, 2015):
About 2,200 (0.71%) of roughly 310,000 compounds showed an effect of 50% or more. The effect is printed as a negative number. Only a selection was taken, and strong results are over-represented in it overall.

target: human ether-à-go-go-related gene (hERG) potassium channel (human, UniProt Q12809); assay: primary screen, population patch clamp on CHO cells stably expressing hERG; higher = less effect of the substance
Sequence (Q12809 whole entry, looked up): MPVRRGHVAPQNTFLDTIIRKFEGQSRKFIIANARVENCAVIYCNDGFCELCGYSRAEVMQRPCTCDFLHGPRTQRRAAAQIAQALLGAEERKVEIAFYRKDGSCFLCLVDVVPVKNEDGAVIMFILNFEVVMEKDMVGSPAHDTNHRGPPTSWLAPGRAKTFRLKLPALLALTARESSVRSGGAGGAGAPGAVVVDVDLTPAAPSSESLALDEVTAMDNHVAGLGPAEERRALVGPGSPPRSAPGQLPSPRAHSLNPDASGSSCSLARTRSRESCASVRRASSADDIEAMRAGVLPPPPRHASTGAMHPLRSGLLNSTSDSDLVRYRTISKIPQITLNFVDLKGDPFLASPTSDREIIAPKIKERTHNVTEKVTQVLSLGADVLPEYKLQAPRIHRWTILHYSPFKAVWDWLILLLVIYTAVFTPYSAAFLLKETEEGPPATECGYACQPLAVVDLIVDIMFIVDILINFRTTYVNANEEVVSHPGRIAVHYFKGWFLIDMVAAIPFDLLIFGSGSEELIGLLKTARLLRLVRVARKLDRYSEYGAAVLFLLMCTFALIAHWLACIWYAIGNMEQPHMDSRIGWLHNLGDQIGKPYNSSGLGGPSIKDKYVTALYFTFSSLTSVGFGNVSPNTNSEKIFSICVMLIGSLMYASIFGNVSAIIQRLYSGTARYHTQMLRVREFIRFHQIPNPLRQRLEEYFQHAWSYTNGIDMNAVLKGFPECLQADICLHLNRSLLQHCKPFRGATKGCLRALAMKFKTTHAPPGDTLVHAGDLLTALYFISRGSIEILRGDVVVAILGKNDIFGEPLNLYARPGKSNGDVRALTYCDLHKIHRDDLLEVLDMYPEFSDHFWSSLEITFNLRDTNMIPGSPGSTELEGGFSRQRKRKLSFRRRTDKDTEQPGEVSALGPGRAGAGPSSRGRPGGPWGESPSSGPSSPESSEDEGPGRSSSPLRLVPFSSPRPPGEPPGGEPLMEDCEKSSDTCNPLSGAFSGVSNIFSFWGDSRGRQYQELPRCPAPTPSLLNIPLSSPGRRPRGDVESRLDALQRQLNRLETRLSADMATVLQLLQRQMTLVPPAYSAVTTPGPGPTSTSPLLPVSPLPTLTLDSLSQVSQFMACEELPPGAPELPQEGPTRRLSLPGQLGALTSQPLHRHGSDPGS

Question: How did the “hERG current change (%, negative = inhibition) at 1uM” value turn out when CCCC(=O)Nc1nc2ccc(NC(=O)c3ccccc3F)cc2s1 was run?
Answer: 14.1%

Question: With Cc1ccc(S(=O)(=O)N(C(=O)c2ccncc2)c2ccc3oc4c(c3c2)CCCC4)cc1[N+](=O)[O-] as the molecule, how does the “hERG current change (%, negative = inhibition) at 1uM” value read?
Answer: 19.2%

Question: With CC(=O)N1CCN(c2ccc(NC(=O)c3ccc(Br)o3)cc2Cl)CC1 as the molecule, how does the “hERG current change (%, negative = inhibition) at 1uM” value read?
Answer: -1.25%

Question: With CCCCc1n(CC(=O)c2ccc(Cl)cc2)c2ccccc2[n+]1C.[Br-] as the molecule, how does the “hERG current change (%, negative = inhibition) at 1uM” value read?
Answer: 10.7%

Question: How did the “hERG current change (%, negative = inhibition) at 1uM” value turn out when CN(CC(=O)Nc1ccc(F)cc1)C(=O)Cn1nnc(-c2ccccc2)n1 was run?
Answer: 7.23%

Question: Which “hERG current change (%, negative = inhibition) at 1uM” value does the source give for CC(C)c1ccc(N(CC(=O)Nc2ccc(S(=O)(=O)N3CCOCC3)cc2)S(C)(=O)=O)cc1 here?
Answer: 21.3%

Question: With CC(C)CCN1CCN(CC(c2ccccc2)c2ccccc2)CC1CCO (centres unmarked) as the molecule, how does the “hERG current change (%, negative = inhibition) at 1uM” value read?
Answer: -81.9%

Question: How did the “hERG current change (%, negative = inhibition) at 1uM” value turn out when COc1ccccc1CCNCc1ccc(OC)c(OCc2ccccc2)c1 was run?
Answer: -29.4%

Question: With CCN1CCN(C(=O)C2CCN(Cc3nc(-c4cccc(Cl)c4)oc3C)CC2)CC1 as the molecule, how does the “hERG current change (%, negative = inhibition) at 1uM” value read?
Answer: -21%

Question: CCCCCC(=O)Nc1ccc(N2CCN(CC)CC2)c(Cl)c1 was tested. Which “hERG current change (%, negative = inhibition) at 1uM” value did it give?
Answer: -55.6%

Question: For CCCCn1c(SCC(=O)N2CCOCC2)nc2ccccc2c1=O, which “hERG current change (%, negative = inhibition) at 1uM” value is on record?
Answer: -39.4%

Question: Which “hERG current change (%, negative = inhibition) at 1uM” value does the source give for CC1CCCN(C(=O)CSc2cnc3ccccc3n2)C1 (centres unmarked) here?
Answer: -9.88%

Question: CN1CCN(c2ccc([N+](=O)[O-])cc2NC(=O)c2cccs2)CC1 was tested. Which “hERG current change (%, negative = inhibition) at 1uM” value did it give?
Answer: -14.2%

Question: With O=C1CC2(CCN(C(=O)c3c(F)cccc3F)CC2)Oc2ccccc21 as the molecule, how does the “hERG current change (%, negative = inhibition) at 1uM” value read?
Answer: -3.63%

Question: For c1cncc(COC2CCCN(Cc3nc(-c4cccs4)no3)C2)c1 (centres unmarked), which “hERG current change (%, negative = inhibition) at 1uM” value is on record?
Answer: 15.7%

Question: With Cc1cccc(OCC(=O)Nc2ccc3c(c2)nc(CCN2CCN(c4ccccn4)CC2)n3C)c1 as the molecule, how does the “hERG current change (%, negative = inhibition) at 1uM” value read?
Answer: -67%

Question: For Cc1ccc(S(=O)(=O)N2CCN(c3ccc([N+](=O)[O-])c4cccnc34)CC2)cc1, which “hERG current change (%, negative = inhibition) at 1uM” value is on record?
Answer: 7.53%

Question: Which “hERG current change (%, negative = inhibition) at 1uM” value does the source give for CCOC(=O)C1CCCN(c2c(N3CCN(C)CC3)c(=O)c2=O)C1 (centres unmarked) here?
Answer: 10.2%

Question: How did the “hERG current change (%, negative = inhibition) at 1uM” value turn out when Cc1ccc(S(=O)(=O)Nc2ccc(-c3ccc4nncn4n3)cc2)cc1 was run?
Answer: 24.9%

Question: For COc1ccc(CCNC(=O)C2CCCN(Cc3nc(-c4ccccc4C)oc3C)C2)cc1OC (centres unmarked), which “hERG current change (%, negative = inhibition) at 1uM” value is on record?
Answer: -2.12%

Question: Which “hERG current change (%, negative = inhibition) at 1uM” value does the source give for O=C1NC2CCc3nc4ccccc4c(=O)n3C2=Nc2ccccc21 (centres unmarked) here?
Answer: -6.24%

Question: How did the “hERG current change (%, negative = inhibition) at 1uM” value turn out when COc1ccc(C(=O)N/N=C/c2cc(Br)ccc2O)cc1OC was run?
Answer: 14.7%

Question: For COc1ccc(CNC(=O)C2(CC3CC(c4ccccc4)=NO3)CCN(C(=O)OC(C)(C)C)CC2)cc1 (centres unmarked), which “hERG current change (%, negative = inhibition) at 1uM” value is on record?
Answer: 2.59%

Question: O=C(CN1CCN(c2ccccc2)CC1)Nc1ccc(OCc2ccccc2)cc1 was tested. Which “hERG current change (%, negative = inhibition) at 1uM” value did it give?
Answer: 13.4%

Question: Which “hERG current change (%, negative = inhibition) at 1uM” value does the source give for Cc1ccc(C(OCC(O)CNCc2ccc(F)cc2)c2ccccc2)cc1.O=C(O)C(=O)O (centres unmarked) here?
Answer: -75.4%

Question: For O=C(COc1ccc(Br)cc1Cl)NC1CCN(Cc2ccccc2)CC1, which “hERG current change (%, negative = inhibition) at 1uM” value is on record?
Answer: -16.4%

Question: For COc1ccc(CN2C3CCC2CC(NC(=O)c2cccc(F)c2)C3)cc1 (centres unmarked), which “hERG current change (%, negative = inhibition) at 1uM” value is on record?
Answer: -81.1%

Question: For COc1ccc(OCC(=O)Nc2c(C(=O)N(CCN(C)C)Cc3ccco3)oc3ccccc23)cc1, which “hERG current change (%, negative = inhibition) at 1uM” value is on record?
Answer: -82.2%

Question: For CCOC(=O)c1ccc(NC(=S)N(CCCN2CCCCCC2)Cc2ccco2)cc1, which “hERG current change (%, negative = inhibition) at 1uM” value is on record?
Answer: -31.7%

Question: CN(C)c1ccc(/C=C(\NC(=O)c2ccccc2)C(=O)NCc2cccnc2)cc1 was tested. Which “hERG current change (%, negative = inhibition) at 1uM” value did it give?
Answer: -0.749%

Question: Which “hERG current change (%, negative = inhibition) at 1uM” value does the source give for CCN(C(=S)Nc1ccc(OC(F)F)cc1)C1CCCCC1 here?
Answer: -1.82%

Question: O=[N+]([O-])c1ccc(N2CCN(c3ccccc3Cl)CC2)cn1 was tested. Which “hERG current change (%, negative = inhibition) at 1uM” value did it give?
Answer: -10%

Question: With CC(OC(=O)c1cccs1)C(=O)NC1CCCCC1C (centres unmarked) as the molecule, how does the “hERG current change (%, negative = inhibition) at 1uM” value read?
Answer: -66.1%

Question: Which “hERG current change (%, negative = inhibition) at 1uM” value does the source give for Cc1ccc(Cn2c(SCCN3CCCCC3)nc3c2c(=O)n(C)c(=O)n3C)cc1 here?
Answer: -67.1%

Question: CCOC(=O)C1CCN(Cc2cn[nH]c2-c2ccc(C)cc2)CC1 was tested. Which “hERG current change (%, negative = inhibition) at 1uM” value did it give?
Answer: -23.6%

Question: How did the “hERG current change (%, negative = inhibition) at 1uM” value turn out when CN1CC(C(=O)c2ccc([N+](=O)[O-])cc2)C(c2ccc(Cl)cc2)C1 (centres unmarked) was run?
Answer: -77.1%

Question: With COCCN1C(=O)C(=O)/C(=C(/O)c2ccc(S(=O)(=O)N3CCCCC3)cc2)C1c1ccc(OC)cc1 (centres unmarked) as the molecule, how does the “hERG current change (%, negative = inhibition) at 1uM” value read?
Answer: 11.9%

Question: For Cc1ccc(S(=O)(=O)c2cc3c(=O)n4cccc(C)c4nc3n(C3CCCCC3)c2=N)cc1, which “hERG current change (%, negative = inhibition) at 1uM” value is on record?
Answer: 8.4%

Question: How did the “hERG current change (%, negative = inhibition) at 1uM” value turn out when CCOC(=O)C(C)(C)Sc1nc2c(cnn2-c2ccc(Cl)cc2)c(=O)[nH]1 was run?
Answer: 4.97%

Question: CC(C)OC(=O)CSc1nc2c(cc1C#N)CCCCC2 was tested. Which “hERG current change (%, negative = inhibition) at 1uM” value did it give?
Answer: 10.2%

Question: COC(=O)c1[nH]c2ccccc2c1NC(=O)C(C)N1CCOCC1 (centres unmarked) was tested. Which “hERG current change (%, negative = inhibition) at 1uM” value did it give?
Answer: 9.91%

Question: Which “hERG current change (%, negative = inhibition) at 1uM” value does the source give for CCCCn1c(O)c(C(=O)/C=C/c2ccc3c(c2)OCO3)c(=O)[nH]c1=O here?
Answer: 11.9%

Question: CN1CCN(C2=C(Cl)C(=O)N(CCc3ccccc3)C2=O)CC1 was tested. Which “hERG current change (%, negative = inhibition) at 1uM” value did it give?
Answer: 17.7%

Question: For CCCC(=O)Nc1cc(C(=O)O)ccc1Sc1ccc(C)cc1, which “hERG current change (%, negative = inhibition) at 1uM” value is on record?
Answer: 10.9%
